CD11b adhes inh: blocks human CD11b/CD18 adhesion to fibrinogen; P05107+P11215; K562 CD11b/CD18 adhesion to fibrinogen, ATPlite luminescence; Mn2+ added to activate the integrin; inhibition, % at 10 µM; 0.54% of 93,000 active; AID 1497;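 active means primary inhibition of 50% or more at 10 µM, then 40% or more on retest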
CYP2C19 inhib: human CYP2C19 inhibition | P33261 | CYP2C19 Supersomes, luciferin-H EGE luminescence, 30 min | inhibition, % at 5 µM | 21% of 96,000 active;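 active means CYP2C19 inhibition above a set limit at 5 µM in the primary screen, cut at about 50% in these data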
Target sequence (P33261 whole entry, looked up): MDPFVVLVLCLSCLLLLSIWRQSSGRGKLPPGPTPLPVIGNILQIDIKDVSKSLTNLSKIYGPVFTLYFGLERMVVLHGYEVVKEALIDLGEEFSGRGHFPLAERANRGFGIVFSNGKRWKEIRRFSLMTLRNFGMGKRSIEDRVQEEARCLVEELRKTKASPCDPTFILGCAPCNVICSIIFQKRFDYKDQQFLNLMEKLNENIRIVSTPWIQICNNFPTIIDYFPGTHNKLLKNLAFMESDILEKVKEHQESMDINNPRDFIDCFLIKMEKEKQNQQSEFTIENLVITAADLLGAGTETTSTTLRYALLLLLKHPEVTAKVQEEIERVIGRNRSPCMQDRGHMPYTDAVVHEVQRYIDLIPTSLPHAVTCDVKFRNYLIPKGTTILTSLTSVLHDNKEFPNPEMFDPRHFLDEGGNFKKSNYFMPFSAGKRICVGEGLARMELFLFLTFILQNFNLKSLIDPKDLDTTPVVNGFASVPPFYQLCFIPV
CYP2C9 act: CYP2C9 (human) activation; P11712; recombinant CYP2C9, luciferin-H conversion, luminescence; active compounds read high; factor 1 = untreated enzyme, 0 = blocked; activation factor at 5 µM; 1.4% of 96,000 active; AID 1024;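 active means activation factor of 2 or more for CYP2C9 at a 5 µM dose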
CD11b adhes enh: enhancers of human CD11b/CD18 binding to fibrinogen | P05107+P11215 | K562 CD11b/CD18 adhesion to fibrinogen, ATPlite luminescence | activation, % at 10 µM | 0.07% of 93,000 active;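 active means 10 µM primary screen giving 50% or more activity, confirmed by 40% or more on retest at that dose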
CYP2C19 act: cytochrome P450 2C19 (human) activation; recombinant CYP2C19, luciferin-H EGE luminescence; active compounds read high; 0 = fully inhibited enzyme, 1 = untreated enzyme; activation factor at 5 µM; 96,000 tested, under 10 active;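 active means activation factor of at least 2 at 5 µM in the primary screen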
CYP2C9 inhib: human CYP2C9 inhibition. CYP2C9 Supersomes, luciferin-H conversion, luminescence. inhibition, % at 5 µM. 20% of 96,000 active. AID 777;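 active means blocking of liver enzyme CYP2C9 beyond about 50% at 5 µM, limit read from the data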
Large screens that a line does not name were inactive. Most compounds without a hit are left out; they make up all but 28% or so of the library.

CCSc1nnc(-c2ccc(Cl)cc2Cl)o1	none
CCOC(=O)c1c(-c2ccc(C)o2)csc1NC(=S)NC(=O)N(C)C	CYP2C9 inhib 53 (no result: CD11b adhes inh, CD11b adhes enh)
COc1ccc(S(=O)(=O)Cc2ccc(C(=O)N3CCN(c4cc(Cl)ccc4C)CC3)o2)cc1	CYP2C19 inhib 61, CYP2C9 inhib 85
CCN(CC)S(=O)(=O)c1cccc(NC(=O)c2cc3ccccc3o2)c1	none
CCCC1CCC(C(=O)Nn2cnc3ccccc3c2=O)CC1 (stereo not drawn)	CYP2C19 inhib 58.3, CYP2C9 inhib 56.5 (no result: CD11b adhes inh, CD11b adhes enh)
O=C(CN1C(=O)C2CC=CCC2C1=O)Nc1ccc(S(=O)(=O)NC2=NCCCCC2)cc1 (stereo not drawn)	none
CCOc1ccc(C2NC(=O)c3n[nH]c(C)c32)cc1 (stereo not drawn)	CYP2C19 inhib 69
CCOc1ccc(CCNC(=O)C2CCN(c3nnc(-n4cccc4)s3)CC2)cc1	none
COc1nc(N/N=C/c2ccc(C)cc2)nc(N2CCCCC2)n1	none (no result: CYP2C19 inhib, CYP2C9 act, CYP2C19 act, CYP2C9 inhib)
Cc1ccc(N2CCN(C(=O)c3ccccc3)CC2)c(C)c1	CYP2C19 inhib 96, CYP2C9 inhib 76
CCCCN(CC)C(=O)Cc1ccccc1OC	none (no result: CD11b adhes inh, CD11b adhes enh)
CCOc1ccccc1N1CCN(Cc2cccc(OC)c2OC)CC1	none
CCC(=O)N1CCc2cc(S(=O)(=O)NCCC(=O)N3CC=C(c4ccccc4)CC3)ccc21	none
CCCCCC(C)n1[nH]c(=O)cc1N (stereo not drawn)	none
COC(=O)[C@H](C)NC(=O)Nc1cc(OC)ccc1OC	none
CN(C(=O)c1ccncc1)c1nnc(-c2ccccn2)s1	CYP2C19 inhib 81, CYP2C9 inhib 99
O=C(Cc1ccccc1)N[C@H](c1ccccc1)P(=O)(O)CO	none
CCNC(=O)CCn1nc(-c2ccc(Cl)cc2)c2ccccc2c1=O	CYP2C19 inhib 65 (no result: CD11b adhes inh, CD11b adhes enh)
Cc1oncc1C(=S)Nc1ccccc1	none
COc1ccc2sc(NC(=O)c3ccco3)nc2c1	none
COc1ccc(-c2noc(CSc3nnc(Cc4ccccc4)n3-c3cccc(C)c3)n2)cc1OC	CYP2C19 inhib 98, CYP2C9 inhib 55
CCCNC(=O)c1ccc(CNc2c(N3CCC(C(=O)OCC)CC3)c(=O)c2=O)cc1	none
Cn1c(SCC(=O)NC(C)(C)C)nnc1-c1cnccn1	none
Cc1cccn2c(=O)c(/C=C(\C#N)C(=O)NCc3ccco3)c(N3CCCCC3)nc12	none (no result: CYP2C19 inhib, CYP2C9 act, CYP2C19 act, CYP2C9 inhib)
Cc1ccc(N(Cc2ccc([N+](=O)[O-])cc2)C(=O)c2ccco2)cc1	CYP2C9 inhib 96 (no result: CD11b adhes inh, CD11b adhes enh)
CCCC(=O)NC(Nc1ccccc1F)C(Cl)(Cl)Cl (stereo not drawn)	CYP2C19 inhib 53.1, CYP2C9 inhib 56.7 (no result: CD11b adhes inh, CD11b adhes enh)
Cc1cccc(OCC(=O)NCC(=O)n2nc(C)cc2C)c1	CYP2C19 inhib 61, CYP2C9 act 2.1
Cc1cc(Br)c2[nH]c3c(c2c1)CCCC3=O	none
C=CCn1c(-c2csc(-c3ccc(Cl)cc3)n2)n[nH]c1=S	CYP2C19 inhib 81.0
COc1ccc(CN(C(=O)CNC(=O)c2ccco2)C(C(=O)NC2CCCC2)c2ccco2)cc1 (stereo not drawn)	CYP2C19 inhib 62, CYP2C9 inhib 62
C=CCNC(=O)CN(c1ccc(OC)cc1OC)S(C)(=O)=O	none
CCOCCn1c(N(C)Cc2ccccc2)nc2c1c(=O)[nH]c(=O)n2C	none
O=C(NCc1cccnc1)c1cnc2sccn2c1=O	none
Fc1ccc(Br)cc1C1C=C(c2ccc(Br)s2)Nc2ncnn21 (stereo not drawn)	CYP2C19 inhib 95.9
CCOC(=O)Cc1csc(NC(=O)c2ccc(C)o2)n1	CYP2C19 inhib 72.7, CYP2C9 inhib 71.8
CC(C)Cn1c(SCc2nc3ccccc3c(=O)[nH]2)nc2ccccc2c1=O	CYP2C19 inhib 55.1, CYP2C9 inhib 80.4 (no result: CD11b adhes inh, CD11b adhes enh)
c1ccc2[nH]c(N3CCOCC3)nc2c1	none
CCOc1cc(NC(=S)NCCCN2CCOCC2)c(OCC)cc1NC(=O)CC(C)C	none
O=C(Nc1ccc(N2CCN(C(=O)c3ccccc3)CC2)c(Cl)c1)c1ccco1	CYP2C9 inhib 62
O=C(CCN1C(=O)C2C3C=CC(C3)C2C1=O)Nc1ccc2ncccc2c1 (stereo not drawn)	none
O=CNCC(=O)NCCc1ccc(Cl)cc1	none
COc1ccc(S(=O)(=O)N2CCC(n3cnc4cc(C(F)(F)F)ccc43)CC2)cc1	CYP2C19 inhib 74
O=C(Nc1cc(Sc2ccccn2)cc([N+](=O)[O-])c1)c1ccc([N+](=O)[O-])cc1	none (no result: CD11b adhes inh, CD11b adhes enh)
Oc1csc(Cc2nc(-c3ccc(-c4ccccc4)cc3)cs2)n1	CD11b adhes enh 161
O=C(COC(=O)Cn1cnc2ccccc2c1=O)Nc1ccccc1Sc1ccc(Cl)cc1	none (no result: CYP2C19 inhib, CYP2C9 act, CYP2C19 act, CYP2C9 inhib)
CCc1nc(OCc2ccccc2)c2sc3nc4c(cc3c2n1)COC(C)(C)C4	none
O=C(NCC(c1cccs1)N1CCOCC1)c1ccccc1NS(=O)(=O)c1ccc(Cl)c([N+](=O)[O-])c1 (stereo not drawn)	CD11b adhes inh 101 (no result: CYP2C19 inhib, CYP2C9 act, CYP2C19 act, CYP2C9 inhib)
Fc1ccc(CN2CCN(c3ncccn3)CC2)cc1	CYP2C19 inhib 57
N#CC1=C(N)OC2=C(C(=O)CCC2)C1C1C=CCCC1 (stereo not drawn)	CYP2C19 inhib 84, CYP2C9 inhib 73
Cc1ccc([N+](=O)[O-])cc1NC(=O)CN1CCCCC1	none (no result: CD11b adhes inh, CD11b adhes enh)
CCOC(=O)CSc1nnc(N)s1	none
CC(C)(C)n1nnnc1C(c1ccccc1)N1CCc2ccccc2C1 (stereo not drawn)	CYP2C19 inhib 53.7 (no result: CD11b adhes inh, CD11b adhes enh)
CCOn1c(=O)c(-c2cccs2)[n+]([O-])c2ccccc21	CYP2C19 inhib 58, CYP2C9 inhib 53
O=C(c1ccc2c(c1)OCCO2)N1CCN(Cc2ccccc2)CC1	CYP2C19 inhib 67 (no result: CD11b adhes inh, CD11b adhes enh)
Cc1ccc2c(CSc3nc4ccccc4c(=O)n3CCCO)cc(=O)oc2c1C	CYP2C19 inhib 68, CYP2C9 inhib 96
O=C(Nc1ccccc1)c1ccc(N2CCN(c3ccccc3)CC2)c(S(=O)(=O)N2CCOCC2)c1	CYP2C19 inhib 58, CYP2C9 inhib 76
O=C1/C(=C/c2ccccc2)CSc2sccc21	CYP2C19 inhib 54.8
Cc1nnc(NC(=O)C2CCCN(S(=O)(=O)c3ccccc3C(F)(F)F)C2)s1 (stereo not drawn)	CYP2C19 inhib 51.4, CYP2C9 inhib 62.0
O=C(CCC(=O)c1ccc(F)cc1)OC1CCOC1=O (stereo not drawn)	CYP2C19 inhib 78
CCOC(=O)CNC(=O)Nc1cc(C(C)(C)C)nn1-c1ccccc1	none
CCCCCOc1ccc(NS(C)(=O)=O)cc1	none
CCOc1cc(/C=N/NC(=O)CN2CCOCC2)ccc1OCc1ccc(Cl)cc1	none
COCC(C)n1c(SCC(=O)NCCC2=CCCCC2)nc2ccccc2c1=O (stereo not drawn)	CYP2C19 inhib 84.2, CYP2C9 inhib 86.7
COC(=O)[C@H](CC(C)C)NC(=O)N1CCN(c2cccc(C(F)(F)F)c2)CC1	none

Source: PubChem (Sanford-Burnham Center for Chemical Genomics)
